PAFAH2 inh: PAFAH2 (human) inhibition. 340,000 compounds, 0.99% hits. inhibition, % at 3.39 µM. AID 492956. recombinant PAFAH2, FP-rhodamine activity probe, fluorescence polarization. Q99487;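 active means inhibition above the mean over all tested compounds plus 3 SD, cut at about 30% in these data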;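 further: inhibitors block probe labeling of enzyme so polarization drops; 0% = enzyme with DMSO and 100% = wells lacking PAFAH2 protein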
Rin1 Abl inh: human Rin1-Abl interaction inhibition; P00519+Q13671; TR-FRET Rin1/Abl binding, biochemical; inhibition, % at 7.35 µM; 360,000 compounds, 0.4% hits; AID 588664; in the data active means inhibition above about 5%, passing the limit was not always enough
PAFAH1B2 FP inh: PAFAH1B2 (human) inhibition | P68402 | recombinant PAFAH1B2, FP-rhodamine activity probe, fluorescence polarization | inhibition, % at 3.39 µM | 340,000 compounds, 1.2% hits | AID 492953;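 active means inhibition above the mean of all tested compounds plus 3 SD, cut at about 24% in these data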;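 further: 0% = enzyme with DMSO and 100% = wells lacking PAFAH1B2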
PAFAH1B3 FP inh: inhibitors of human PAFAH1B3 | recombinant PAFAH1B3, FP-rhodamine probe, fluorescence polarization | inhibition, % at 3.39 µM | 340,000 compounds, 0.28% hits | AID 492972;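 active means inhibition above the screen-wide average of all tested compounds plus 3 SD, cut at about 25% in these data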;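 further: 0% = enzyme with DMSO only and 100% = wells lacking PAFAH1B3 protein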
eLon inh: inhibitors of E. coli Lon protease; P0A9M0; purified E. coli Lon protease, fluorescence polarization; inhibition, % at 7.94 µM; 360,000 compounds, 0.42% hits; AID 602123; in the data active means inhibition above about 13%, passing the limit was not always enough;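 further: 0% = enzyme with probe and DMSO and 100% = no enzyme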
Target sequence (P0A9M0 whole entry, looked up): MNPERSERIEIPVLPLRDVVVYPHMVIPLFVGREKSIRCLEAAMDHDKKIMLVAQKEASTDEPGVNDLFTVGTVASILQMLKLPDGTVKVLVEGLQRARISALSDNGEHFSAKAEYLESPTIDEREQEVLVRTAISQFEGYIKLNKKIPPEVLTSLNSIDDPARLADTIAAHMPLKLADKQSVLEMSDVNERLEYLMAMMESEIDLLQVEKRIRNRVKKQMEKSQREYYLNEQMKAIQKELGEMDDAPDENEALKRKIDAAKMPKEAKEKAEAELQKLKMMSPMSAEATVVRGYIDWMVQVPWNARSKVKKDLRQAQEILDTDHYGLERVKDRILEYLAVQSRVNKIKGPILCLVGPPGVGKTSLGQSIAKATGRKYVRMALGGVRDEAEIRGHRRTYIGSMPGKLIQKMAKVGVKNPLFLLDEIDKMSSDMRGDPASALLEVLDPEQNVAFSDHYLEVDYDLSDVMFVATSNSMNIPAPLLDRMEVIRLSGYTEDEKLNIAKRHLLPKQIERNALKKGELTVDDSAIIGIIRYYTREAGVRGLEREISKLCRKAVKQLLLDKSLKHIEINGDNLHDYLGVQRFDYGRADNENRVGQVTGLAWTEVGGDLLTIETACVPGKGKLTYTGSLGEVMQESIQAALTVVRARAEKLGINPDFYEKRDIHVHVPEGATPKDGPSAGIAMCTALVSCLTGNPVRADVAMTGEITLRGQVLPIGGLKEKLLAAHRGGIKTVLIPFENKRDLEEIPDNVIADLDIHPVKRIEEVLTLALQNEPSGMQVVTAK
pPAFAH inh: inhibitors of human plasma PAF acetylhydrolase (pPAFAH). recombinant pPAFAH, FP-rhodamine probe fluorescence polarization. AID 463082. inhibition, % at 3.39 µM. Q13093. 330,000 compounds, 1.5% hits;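 active means inhibition above the mean inhibition across the screen plus 3 SD, cut at about 25% in these data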;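 further: inhibitors block binding of the rhodamine activity-based probe so polarization drops; 0% = enzyme with DMSO and 100% = wells lacking pPAFAH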
Rin1 Abl conf: Rin1-Abl interaction inhibition confirmation; AID 602124; TR-FRET Rin1-Abl binding, purified proteins; 1,300 compounds, 49% hits; shares compounds with Rin1 Abl inh; inhibition, % at 7.35 µM
GFP quench-1: GFP fluorescence interference artifact | shares compounds with Rin1 Abl inh | inhibitors/quenchers counterscreen | inhibition, % at 6.75 µM | 1,300 compounds, 8.5% hits | AID 602125;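 further: ABL1-eGFP fusion protein alone without its partner RIN1-SBP; 0% = protein with vehicle and 100% = wells lacking protein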
GFP quench DR: GFP fluorescence interference dose response | IC50, µM | 230 tested, under 10 active | shares compounds with Rin1 Abl inh | GFP fluorescence interference/quenching counterscreen; call rule not given here;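 further: ABL1-eGFP fusion protein alone without its RIN1 binding partner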
GFP quench-2: GFP quenching artifact for Rin1-Abl inhibitor hits | AID 602397 | IC50, µM | GFP fluorescence quenching counterscreen, biochemical | 25 tested, under 10 active | shares compounds with Rin1 Abl inh; call rule not given here
The depositor's hits bear a star; nt = no result shown. In the library only some 3.1% were active in any assay of this set; here they are far more common. Unless noted, no stated cut-off is given here; in the data, active means inhibition above about 6.5%; inactive means the rest.

SMILES	PAFAH2 inh	Rin1 Abl inh	PAFAH1B2 FP inh	PAFAH1B3 FP inh	eLon inh	pPAFAH inh	Rin1 Abl conf	GFP quench-1	others
O=C(c1ccc2c(c1)OCO2)N1CCN(c2ncccn2)CC1	-4	5.3*	4	6	3	-6	-1	-3
Cc1ccc2cc3c(NC(=O)c4cccnc4)nn(C)c3nc2c1	-2	6.0*	1	6	-4	1	21*	0
COc1cc(C(=O)NCC2CCCO2)ccc1OCc1ccccc1Cl (configuration not stated)	-2	2	-4	-4	-7	8	nt	nt
CN1C2CCC1CC(OC(=O)C(CO)c1ccccc1)C2 (configuration not stated)	14	1	1	0	nt	4	nt	nt
O=C(CNC(=O)c1nc[nH]c1C(=O)NCC(=O)OCc1ccccc1)OCc1ccccc1	5	5	1	-1	5	10	nt	nt
CCN(CC)C(=O)CSc1nc(COc2ccccc2)nc2ccccc12	0	42*	-1	5	-6	0	37*	0
O=c1[nH]c(CSc2nnnn2-c2ccccc2)nc2ccccc12	2	9.8*	6	4	2	0	1	1
CCCCOc1ccc(C(=O)N2CCN(CC(=O)Nc3ccc(C)cc3)CC2)cc1OC	-7	8.6*	3	-10	-4	10	11*	-1
CN(C(=O)c1ccc(NC(=O)Cc2ccc(NC(=O)C3CCN(C(=O)C4CC4)CC3)cc2)cc1)C1CC1	2	37*	4	-6	-8	0	34*	1	GFP quench DR=>68
Cn1cc(SCC(=O)Nc2nc3ccccc3s2)c2ccccc21	-2	7.0*	3	-2	3	4	-2	2
COc1ccc(-n2c(NC(=O)c3ccco3)c(C#N)c3nc4ccccc4nc32)cc1	7	19*	4	10	0	15	6	3
Cn1cnnc1Sc1nc2ccccc2nc1NS(=O)(=O)c1ccccc1	3	1	4	5	7	6	nt	nt
CC(C)N=c1scc(-c2cccs2)n1/N=C/c1ccc(O)c(O)c1O	1	14*	0	5	-6	68*	12*	2
Cc1ccccc1-c1nc2cc(Cl)ccc2c(=O)o1	16	0	0	-5	6	-4	nt	nt
O=C(O)c1ccccc1-c1nc(-c2ccccc2)c(-c2ccccc2)[nH]1	4	1	11	3	-8	5	nt	nt
O=C(CCc1c[nH]c2ccccc12)NCCc1ccccc1	1	-1	-1	0	-2	4	nt	nt
CN(Cc1ccccc1)C(=O)c1ccc(NC(=O)Cc2ccc(NC(=O)C3CCN(C(=O)C4CCCC4)CC3)cc2)cc1	6	14*	3	0	-2	nt	19*	-2	GFP quench DR=>68
COc1ccc(CNC(=O)CSc2nc3ccc(OC)cc3[nH]2)cc1	6	-4	16	4	-1	3	nt	nt
OCCCNc1ncnc2c1ncn2[C@H]1CN(Cc2ccc(-c3ccccc3)cc2)C[C@@H](CO)O1	nt	19*	nt	nt	-4	nt	22*	0	GFP quench DR=>68
C=CCC(=O)N1CCCC(C(=O)c2ccc(Cl)cc2)C1 (configuration not stated)	5	6.9*	8	3	0	2	0	0
O=C(Nc1ccccc1F)C1CCN(S(=O)(=O)c2cccnc2)CC1	4	0	-2	2	2	1	nt	nt
Cc1cc(C)n2nc(SCC(=O)Nc3ccc(F)c(F)c3F)nc2n1	-1	2	3	10	-17	4	nt	nt
CCOC(=O)N1CCN(C(=O)CSc2nnc(Cc3cccn3C)n2CCc2ccccc2)CC1	7	5.7*	6	2	-2	0	-1	-1
O=C(COC(=O)c1ccco1)Nc1cccc(S(=O)(=O)N2CCOCC2)c1	nt	2	nt	nt	-11	nt	nt	nt
O=C(c1ccc2ccccc2c1)C1CCCN(C(=O)c2cccnc2)C1 (configuration not stated)	-2	6.9*	2	1	5	nt	-5	0
SMILES	PAFAH2 inh	Rin1 Abl inh	PAFAH1B2 FP inh	PAFAH1B3 FP inh	eLon inh	pPAFAH inh	Rin1 Abl conf	GFP quench-1	others
CCOc1ccc(C(C(=O)NCC2CCCO2)N(C(=O)c2snc(C(N)=O)c2N)c2ccc3c(c2)OCCO3)cc1 (configuration not stated)	-2	16*	1	-2	-2	3	23*	0
COc1ccc(/C=C/C(=O)OCC(=O)NCCNC(=O)COC(=O)/C=C/c2ccc(OC)cc2)cc1	0	2	2	-6	1	-1	nt	nt
CCCCCCCCN1C(=O)[C@H](CC(=O)NCc2cccc(C(F)(F)F)c2)C[C@@]2(C(=O)OC)CCCCC=C12	nt	nt	nt	nt	6	nt	nt	nt
COc1ccc(S(=O)(=O)NC(=O)C2(C)CCN2C(=O)C2CCCCC2)cc1OC (configuration not stated)	nt	-5	nt	nt	-4	nt	nt	nt
O=C(CN1CCN(S(=O)(=O)c2ccc(F)cc2)CC1)c1ccc(O)c(O)c1	6	-5	9	13	5	6	nt	nt
CC1(C)CC(=O)c2cn3c(nc2C1)nc1ccccc13	-4	7.8*	1	-5	1	4	10*	1
CCN(c1cccc(C)c1)S(=O)(=O)c1cc2c3c(c1)CCN3C(=O)CC2	2	3	5	6	-2	7	nt	nt
Cc1ccc(NC(=O)CN(C)S(=O)(=O)c2cccc3nsnc23)cc1	-3	1	8	7	-6	2	nt	nt
CCOC(=O)CCCCCC(=O)Nc1ccc2c(c1)C(=O)N([C@H](C)CO)C[C@H](C)[C@@H](CN(C)S(C)(=O)=O)OCCCC[C@@H](C)O2	nt	10*	nt	nt	-2	nt	14*	-1
CCN(CC)c1ccc(N=Cc2ccc(N(CC)CC)cc2O)cc1	-1	11*	1	4	-5	29*	0	-2
CN(C(=O)c1ccc(NC(=O)Cc2ccc(NC(=O)C3CCN(C(=O)c4ccccc4)CC3)cc2)cc1)C1CC1	6	77*	0	2	-7	1	79*	-1	GFP quench DR=>67;GFP quench-2=>68
CC(=O)Nc1ccc(NC(=O)CSc2nnc(-c3ccccc3)n2Cc2ccc3c(c2)OCO3)cc1	4	7.8*	4	-4	9	4	4	0
O=[N+]([O-])c1ccc(N/N=C/c2c[nH]c3ccccc23)cc1	-5	-2	7	10	-157	17	nt	nt
CC1(C(=O)Nc2ccc3c(c2)OCO3)Cc2c(-c3cccc(C(N)=O)c3)ccnc2O1 (configuration not stated)	nt	8.8*	nt	nt	7	nt	7.8*	-2

Compound activity (PubChem BioAssay)
